Reference: the supplement of paper PMC11732987, “Enantioselective OTUD7B fragment discovery through chemoproteomics screening and high-throughput optimisation” (Communications Chemistry, 2025)
Unmarked numbers belong to inactive results.

Legend:
Assay in all cases: log2 ratio of Biotin-Ahx-Ub-VS probe labelling (fragment/DMSO); higher = less target engagement (more negative = stronger competition), active = hit call of the paper (q ≤ 0.05, log2 ratio ≤ -1)
Settings in all cases: compound concentration: 200 uM; treatment time: 3 h
USP19 = target: T1, USP19 (UniProt O94966)
T1 sequence (whole entry): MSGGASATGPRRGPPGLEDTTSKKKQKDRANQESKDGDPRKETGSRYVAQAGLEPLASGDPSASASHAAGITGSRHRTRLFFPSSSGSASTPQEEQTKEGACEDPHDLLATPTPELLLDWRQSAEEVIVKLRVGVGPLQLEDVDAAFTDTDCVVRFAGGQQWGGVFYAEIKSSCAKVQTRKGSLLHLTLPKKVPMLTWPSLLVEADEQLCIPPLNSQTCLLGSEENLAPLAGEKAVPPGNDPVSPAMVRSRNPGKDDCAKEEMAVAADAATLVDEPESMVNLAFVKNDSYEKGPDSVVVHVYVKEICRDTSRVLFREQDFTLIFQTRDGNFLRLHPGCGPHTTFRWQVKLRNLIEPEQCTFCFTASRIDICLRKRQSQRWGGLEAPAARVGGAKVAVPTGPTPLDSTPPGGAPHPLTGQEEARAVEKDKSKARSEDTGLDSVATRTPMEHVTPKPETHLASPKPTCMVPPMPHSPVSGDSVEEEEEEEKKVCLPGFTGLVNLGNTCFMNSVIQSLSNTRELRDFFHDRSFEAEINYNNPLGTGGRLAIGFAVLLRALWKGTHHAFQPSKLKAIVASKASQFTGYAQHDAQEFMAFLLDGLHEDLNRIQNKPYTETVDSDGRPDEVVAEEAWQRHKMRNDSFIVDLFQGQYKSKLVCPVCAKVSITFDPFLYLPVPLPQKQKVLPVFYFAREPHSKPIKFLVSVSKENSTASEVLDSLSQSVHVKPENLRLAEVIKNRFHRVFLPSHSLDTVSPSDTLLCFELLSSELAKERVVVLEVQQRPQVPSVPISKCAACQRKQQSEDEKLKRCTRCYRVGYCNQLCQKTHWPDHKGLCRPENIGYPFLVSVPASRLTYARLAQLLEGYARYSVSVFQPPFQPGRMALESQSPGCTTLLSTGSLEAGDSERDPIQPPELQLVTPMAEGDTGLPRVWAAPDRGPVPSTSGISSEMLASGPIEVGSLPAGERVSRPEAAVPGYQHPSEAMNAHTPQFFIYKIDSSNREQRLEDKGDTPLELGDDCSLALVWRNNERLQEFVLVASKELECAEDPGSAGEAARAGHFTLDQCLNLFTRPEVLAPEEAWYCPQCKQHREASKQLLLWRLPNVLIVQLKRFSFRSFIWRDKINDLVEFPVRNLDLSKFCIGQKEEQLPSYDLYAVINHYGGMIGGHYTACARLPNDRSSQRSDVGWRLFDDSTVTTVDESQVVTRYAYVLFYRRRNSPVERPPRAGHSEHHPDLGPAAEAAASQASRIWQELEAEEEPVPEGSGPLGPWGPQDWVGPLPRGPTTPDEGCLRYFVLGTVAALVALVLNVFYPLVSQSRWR
How it was run: (§1)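 Each value is an average log2 ratio of fragment to vehicle, tested by unpaired t-test. The underlying Spectronaut label-free quantities were global-median-normalised, and only proteins with ≥2 unique peptides were included. Triplicate HEK293T lysate samples (495 µg) were exposed to fragment at 200 µM or vehicle for 3 h, then to Biotin-Ahx-Ub-VS at 0.5 µM final for 1 h, before NeutrAvidin enrichment of labelled DUBs, LysC and trypsin digestion, and diaPASEF LC-MS/MS.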

USP22 = target: T2, USP22 (UniProt Q9UPT9)
T2 sequence (whole entry): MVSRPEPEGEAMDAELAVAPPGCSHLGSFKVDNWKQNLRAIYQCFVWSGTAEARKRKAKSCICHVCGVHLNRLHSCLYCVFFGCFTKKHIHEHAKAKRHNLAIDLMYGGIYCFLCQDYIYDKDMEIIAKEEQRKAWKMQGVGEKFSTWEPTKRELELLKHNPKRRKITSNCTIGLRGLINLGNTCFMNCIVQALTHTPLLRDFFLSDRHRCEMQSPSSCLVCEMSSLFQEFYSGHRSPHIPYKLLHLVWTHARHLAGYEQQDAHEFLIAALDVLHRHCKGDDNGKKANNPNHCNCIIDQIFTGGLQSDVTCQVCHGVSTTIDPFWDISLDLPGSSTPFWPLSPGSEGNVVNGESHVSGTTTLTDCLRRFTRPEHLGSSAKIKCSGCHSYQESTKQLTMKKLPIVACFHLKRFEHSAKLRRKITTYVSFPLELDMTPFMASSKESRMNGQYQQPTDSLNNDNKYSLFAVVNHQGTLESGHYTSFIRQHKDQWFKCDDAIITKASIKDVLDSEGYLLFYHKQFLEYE
How it was run: as §1

USP24 = USP24 (UniProt Q9UPU5)
How it was run: as §1

USP25 = target: T3, USP25 (UniProt Q9UHP3)
T3 sequence (whole entry): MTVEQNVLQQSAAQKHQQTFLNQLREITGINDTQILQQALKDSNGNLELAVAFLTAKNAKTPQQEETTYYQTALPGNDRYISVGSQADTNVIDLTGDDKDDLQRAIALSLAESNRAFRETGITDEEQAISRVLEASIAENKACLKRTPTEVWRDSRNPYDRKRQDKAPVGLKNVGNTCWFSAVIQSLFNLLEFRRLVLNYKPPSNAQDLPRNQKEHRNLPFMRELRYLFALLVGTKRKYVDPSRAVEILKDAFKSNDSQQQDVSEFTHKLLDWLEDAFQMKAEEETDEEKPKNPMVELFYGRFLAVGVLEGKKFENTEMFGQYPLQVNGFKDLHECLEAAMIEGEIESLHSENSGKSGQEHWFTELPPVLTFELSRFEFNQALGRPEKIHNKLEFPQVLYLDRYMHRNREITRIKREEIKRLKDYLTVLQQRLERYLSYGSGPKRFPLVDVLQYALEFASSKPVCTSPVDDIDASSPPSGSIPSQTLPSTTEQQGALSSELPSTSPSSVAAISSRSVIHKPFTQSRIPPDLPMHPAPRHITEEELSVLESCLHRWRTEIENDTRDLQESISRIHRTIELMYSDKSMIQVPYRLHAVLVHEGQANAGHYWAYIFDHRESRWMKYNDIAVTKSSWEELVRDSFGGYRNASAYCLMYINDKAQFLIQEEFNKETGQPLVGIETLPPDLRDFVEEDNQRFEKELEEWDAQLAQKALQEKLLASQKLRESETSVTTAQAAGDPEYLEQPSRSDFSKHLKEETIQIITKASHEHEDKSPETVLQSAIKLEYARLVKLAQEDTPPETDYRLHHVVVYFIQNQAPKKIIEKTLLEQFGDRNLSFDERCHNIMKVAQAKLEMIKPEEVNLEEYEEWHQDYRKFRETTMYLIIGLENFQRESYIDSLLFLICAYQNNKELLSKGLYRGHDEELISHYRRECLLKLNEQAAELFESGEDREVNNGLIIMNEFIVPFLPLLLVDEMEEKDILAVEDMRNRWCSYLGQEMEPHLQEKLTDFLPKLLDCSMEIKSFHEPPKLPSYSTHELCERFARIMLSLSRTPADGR
How it was run: as §1

USP28 = target: T4, USP28 (UniProt Q96RU2)
T4 sequence (whole entry): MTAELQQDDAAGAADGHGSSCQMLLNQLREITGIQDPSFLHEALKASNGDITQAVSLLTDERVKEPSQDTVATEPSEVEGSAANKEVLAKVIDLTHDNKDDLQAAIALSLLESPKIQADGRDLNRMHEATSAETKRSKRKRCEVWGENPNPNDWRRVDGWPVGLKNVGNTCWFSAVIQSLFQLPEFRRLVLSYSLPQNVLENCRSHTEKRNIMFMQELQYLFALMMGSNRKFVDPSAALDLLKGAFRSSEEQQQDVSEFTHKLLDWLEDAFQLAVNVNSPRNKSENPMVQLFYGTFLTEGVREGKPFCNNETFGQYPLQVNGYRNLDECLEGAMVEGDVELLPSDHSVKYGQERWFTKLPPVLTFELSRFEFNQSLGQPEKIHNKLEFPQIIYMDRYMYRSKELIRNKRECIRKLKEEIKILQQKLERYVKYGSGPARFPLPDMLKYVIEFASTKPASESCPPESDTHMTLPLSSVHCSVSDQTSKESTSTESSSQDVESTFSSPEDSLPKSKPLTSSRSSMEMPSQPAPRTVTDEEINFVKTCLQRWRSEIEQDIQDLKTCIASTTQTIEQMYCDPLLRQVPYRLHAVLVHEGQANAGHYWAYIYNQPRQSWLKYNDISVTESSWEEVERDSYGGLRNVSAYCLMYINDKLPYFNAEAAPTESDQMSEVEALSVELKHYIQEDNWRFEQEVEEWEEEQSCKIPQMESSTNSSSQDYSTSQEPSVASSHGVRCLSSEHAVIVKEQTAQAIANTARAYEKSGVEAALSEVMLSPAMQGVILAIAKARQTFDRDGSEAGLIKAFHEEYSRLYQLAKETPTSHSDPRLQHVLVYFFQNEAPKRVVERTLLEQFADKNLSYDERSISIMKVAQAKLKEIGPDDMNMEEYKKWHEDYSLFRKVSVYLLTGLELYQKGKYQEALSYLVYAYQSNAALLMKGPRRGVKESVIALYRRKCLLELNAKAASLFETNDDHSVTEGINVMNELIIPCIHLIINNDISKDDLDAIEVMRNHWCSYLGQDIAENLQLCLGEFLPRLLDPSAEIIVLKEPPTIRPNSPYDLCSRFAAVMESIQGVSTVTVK
How it was run: as §1

Chain of USP24 (Q9UPU5 whole entry): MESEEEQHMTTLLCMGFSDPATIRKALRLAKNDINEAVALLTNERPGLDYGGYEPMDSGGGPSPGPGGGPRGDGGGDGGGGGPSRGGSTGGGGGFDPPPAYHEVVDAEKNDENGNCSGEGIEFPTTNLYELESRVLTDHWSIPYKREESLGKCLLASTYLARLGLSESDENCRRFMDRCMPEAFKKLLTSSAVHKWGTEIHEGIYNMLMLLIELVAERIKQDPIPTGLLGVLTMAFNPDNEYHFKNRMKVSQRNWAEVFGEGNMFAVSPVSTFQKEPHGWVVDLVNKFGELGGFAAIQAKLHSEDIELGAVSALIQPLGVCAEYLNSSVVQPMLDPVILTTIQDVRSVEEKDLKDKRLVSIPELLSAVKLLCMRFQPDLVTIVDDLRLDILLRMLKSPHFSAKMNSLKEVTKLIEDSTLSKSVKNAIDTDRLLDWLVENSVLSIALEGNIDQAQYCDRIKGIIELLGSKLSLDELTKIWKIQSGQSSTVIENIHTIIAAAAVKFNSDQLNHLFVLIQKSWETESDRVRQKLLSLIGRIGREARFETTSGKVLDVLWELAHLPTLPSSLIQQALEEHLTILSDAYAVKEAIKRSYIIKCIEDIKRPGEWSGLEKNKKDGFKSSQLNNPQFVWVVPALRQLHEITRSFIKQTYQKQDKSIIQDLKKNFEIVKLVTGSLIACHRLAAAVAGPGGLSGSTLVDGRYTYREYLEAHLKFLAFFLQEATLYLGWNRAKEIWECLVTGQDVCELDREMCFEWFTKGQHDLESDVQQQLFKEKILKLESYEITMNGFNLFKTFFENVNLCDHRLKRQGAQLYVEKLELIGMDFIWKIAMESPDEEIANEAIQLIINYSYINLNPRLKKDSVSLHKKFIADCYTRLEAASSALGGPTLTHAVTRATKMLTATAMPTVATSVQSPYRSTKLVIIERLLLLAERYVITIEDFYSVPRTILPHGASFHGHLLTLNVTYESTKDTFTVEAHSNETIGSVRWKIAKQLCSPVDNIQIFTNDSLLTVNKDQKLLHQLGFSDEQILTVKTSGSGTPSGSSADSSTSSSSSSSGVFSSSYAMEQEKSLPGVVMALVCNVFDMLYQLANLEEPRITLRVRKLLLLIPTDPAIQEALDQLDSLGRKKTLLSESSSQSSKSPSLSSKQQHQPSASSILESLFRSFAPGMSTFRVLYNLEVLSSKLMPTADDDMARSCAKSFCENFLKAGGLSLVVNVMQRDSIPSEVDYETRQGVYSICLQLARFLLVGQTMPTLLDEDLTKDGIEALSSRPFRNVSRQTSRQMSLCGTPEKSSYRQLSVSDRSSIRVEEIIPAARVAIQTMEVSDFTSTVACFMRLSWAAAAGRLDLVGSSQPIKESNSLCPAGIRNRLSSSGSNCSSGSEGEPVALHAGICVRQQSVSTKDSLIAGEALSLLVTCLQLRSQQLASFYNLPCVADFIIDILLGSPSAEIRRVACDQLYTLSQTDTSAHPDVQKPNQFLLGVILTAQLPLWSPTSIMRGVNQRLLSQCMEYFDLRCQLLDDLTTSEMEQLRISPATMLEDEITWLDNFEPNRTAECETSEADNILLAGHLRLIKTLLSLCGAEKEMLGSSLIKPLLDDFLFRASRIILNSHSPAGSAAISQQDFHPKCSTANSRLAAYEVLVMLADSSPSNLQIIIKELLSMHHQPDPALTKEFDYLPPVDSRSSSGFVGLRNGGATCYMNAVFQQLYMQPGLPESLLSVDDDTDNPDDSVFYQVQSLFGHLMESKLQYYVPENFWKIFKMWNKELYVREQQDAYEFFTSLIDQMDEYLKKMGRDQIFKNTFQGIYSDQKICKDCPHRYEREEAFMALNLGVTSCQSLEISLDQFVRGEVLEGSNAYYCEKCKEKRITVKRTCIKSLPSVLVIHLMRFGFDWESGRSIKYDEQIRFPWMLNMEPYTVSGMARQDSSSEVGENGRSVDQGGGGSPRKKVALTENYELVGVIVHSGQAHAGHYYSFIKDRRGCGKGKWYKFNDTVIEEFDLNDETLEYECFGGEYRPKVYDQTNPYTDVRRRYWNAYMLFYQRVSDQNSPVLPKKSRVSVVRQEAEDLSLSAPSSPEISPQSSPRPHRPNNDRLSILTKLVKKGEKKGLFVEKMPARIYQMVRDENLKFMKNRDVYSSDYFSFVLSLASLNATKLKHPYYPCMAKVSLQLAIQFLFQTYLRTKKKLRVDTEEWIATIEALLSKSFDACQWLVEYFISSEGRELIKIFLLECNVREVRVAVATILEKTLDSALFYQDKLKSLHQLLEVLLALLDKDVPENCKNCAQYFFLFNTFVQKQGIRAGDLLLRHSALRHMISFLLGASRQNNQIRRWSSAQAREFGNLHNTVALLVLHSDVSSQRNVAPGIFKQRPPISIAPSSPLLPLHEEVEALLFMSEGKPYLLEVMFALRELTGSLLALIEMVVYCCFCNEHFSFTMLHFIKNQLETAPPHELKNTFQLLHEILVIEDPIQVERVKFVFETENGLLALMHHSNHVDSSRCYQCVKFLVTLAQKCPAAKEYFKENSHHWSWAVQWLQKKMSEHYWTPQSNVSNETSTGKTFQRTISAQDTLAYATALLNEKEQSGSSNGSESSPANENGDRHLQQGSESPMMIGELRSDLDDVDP

SMILES: NS(=O)(=O)c1ccc(Cl)c(NC(=O)CCl)c1
- log2 ratio of Biotin-Ahx-Ub-VS probe labelling (USP19): -0.307
- log2 ratio of Biotin-Ahx-Ub-VS probe labelling (USP22): -0.46
- log2 ratio of Biotin-Ahx-Ub-VS probe labelling (USP24): -0.149
- log2 ratio of Biotin-Ahx-Ub-VS probe labelling (USP25): -1.57 (active)
- log2 ratio of Biotin-Ahx-Ub-VS probe labelling (USP28): -1.42 (active)
